Source: PubChem BioAssay
Only some compounds are listed: those with a hit (about 21% of all), similar ones and a draw of the others.
HCV inhibitor – HCV inhibition. Potency, µM (titrated, usually from 41.8 µM), for inactives: at the highest dose activity change, negative = inhibition, usual class: inhibitors. Huh7.5.1 HCVcc-Cre infection, luciferase reporter, 44 h. 340,000 compounds, 3.4% hits; further: potency means the concentration at half of the fitted maximal effect; on the % scale 0 is the no-effect control and ±100 the full control effect
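Cells (1,000/well) were plated 4 h before compound, then infected with HCVcc-Cre virus (~0.5 moi). After 44 h further culture, infection was read as luciferase luminescence following a 15 min substrate incubation at room temperature.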
Cycloheximide cs – counter-screen hit for Shiga toxin inhibitors, cycloheximide; max response, %; cell reporter, cycloheximide protein synthesis inhibition counterscreen; AID 2314; 300,000 compounds, 12% hits; in the data active means max response mostly above about 13%, no sharp cut-off; inactive means mostly below about 14%; further: read at 38.3 µM for the half of the compounds with a filed dose; 0% is about no effect
Shiga inhibitor – Shiga toxin inhibition | Vero cells, Shiga toxin protein synthesis inhibition reporter | inhibition, % at 38.7 µM | 290,000 compounds, 9.2% hits; in the data active means inhibition mostly above about 28%, no sharp cut-off; inactive means mostly below about 43%; further: 0% is about no effect
Pf growth 48h – P. falciparum growth inhibition at 48 hours (one generation); AID 504832; P. falciparum luciferase growth in erythrocytes, 48 h; Potency, µM (series often up to 28.7 µM), inactives show top-dose activity change, negative = inhibition, usual class: inhibitors; 310,000 compounds, 5.9% hits; further: potency means the concentration at half of the fitted maximal effect; on the % scale 0 is the no-effect control and ±100 the full control effect
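A one-generation exposure of luciferase-tagged malaria parasites in RPMI 1640/Albumax erythrocyte culture, 37 C and 5% CO2. Inhibition is inferred from decreased luminescence after adding detection reagent.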
HCMV antiviral – human cytomegalovirus inhibition; HFF cells, HCMV-luciferase reporter, 72 h; active compounds read low; activity change, negative = inhibition, % at 57.5 µM; 410,000 compounds, 4.5% hits; AID 1259415; in the data active means activity change below about -60%; inconclusive means no clear call, values can overlap the other calls; inactive means above about -39%; further: on the % scale 0 is the no-effect control and ±100 the full control effect
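After 16 h attachment at 37C, HFF cells received test compound and HCMV-luciferase (1 PFU/cell); reporter luminescence read 72 h later, data normalized against buffer-only and known inhibitor Salinomycin.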
Pf growth 96h – inhibits malaria parasite growth, 96 h; P. falciparum luciferase reporter growth, 96 h; 320,000 compounds, 6.9% hits; Potency, µM (titrated, usually from 28.7 µM), without a hit: top-dose activity change, negative = inhibition, actives largely listed as inhibitors; further: potency means the concentration at half of the fitted maximal effect; on the % scale 0 is the no-effect control and ±100 the full control effect
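P. falciparum expressing integrated firefly luciferase grown in erythrocytes (2% hematocrit, 0.05% parasitemia final) with compounds for 96 hours at 37 C, 5% CO2. Growth inhibition read as loss of luminescence after adding luciferase detection reagent.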
Active calls of the source: *; [ ] = another dose, or the depositor's remark. Unless noted, the call rests on the fitted dose curve; in most records, active means well fitted inhibition curve with a large enough effect; inconclusive means small, poorly fitted or top-dose-only effect, or another doubt; inactive means no such curve, though single readings can be large or run the other way.

Cc1ccc(CNC(=O)CSc2ncc3c(n2)-c2cc(Cl)ccc2N(C)S3(=O)=O)cc1 was read as HCMV antiviral 22.6.
`Cn1c(SCc2ccccc2Cl)nc2ccccc21` gave HCV inhibitor -6.7%, Cycloheximide cs 52.6*, Shiga inhibitor 76.5*, HCMV antiviral 16.1 and Pf growth 96h -2.1%.
O=C(CC(=O)c1ccccc1O)c1cccc(F)c1 was read as HCV inhibitor -10.5%, Cycloheximide cs 34.2*, Shiga inhibitor 55.8*, Pf growth 48h inconclusive and Pf growth 96h inconclusive.
CCOc1ccc2nc(NC(=O)CS(=O)(=O)c3ccc(C)cc3)sc2c1 was read as HCV inhibitor -21.8%, Cycloheximide cs 24.8, Shiga inhibitor 20.2, HCMV antiviral 31.4 and Pf growth 96h 11.7%.
For CSc1ccccc1OCc1cc(C(=O)N(C)Cc2cc(C)[nH]n2)no1 the results were HCV inhibitor -16.8%, Cycloheximide cs 28.5*, Shiga inhibitor 62.8, Pf growth 48h -12.0%, HCMV antiviral 23.2 and Pf growth 96h 11.1%.
Cc1ccc(C)c(NS(=O)(=O)c2ccccc2C)c1 was read as HCV inhibitor -2.0%, Cycloheximide cs -2.1, Shiga inhibitor -4.4, Pf growth 48h 5.9%, HCMV antiviral -4.1 and Pf growth 96h -10.9%.
Screening Cc1cccc(-n2c(C)nc3cc(C(=O)NCC4CCCO4)ccc32)c1 (stereo unspecified) returned HCV inhibitor 7.2%, Cycloheximide cs -3.2, Shiga inhibitor -6.6, Pf growth 48h 5.0%, HCMV antiviral -64.3* and Pf growth 96h inconclusive.
COC(=O)CNc1nc(-c2ccncc2)nc2ccccc12 was read as HCV inhibitor -32.1%, Cycloheximide cs -3.1, Shiga inhibitor -2.6, Pf growth 48h -0.2%, HCMV antiviral 122.6 and Pf growth 96h -3.3%[5.75 µM].
Screening Cc1ccc(CNC(=O)CN2C(=O)C3(SCC(=O)N3c3ccc(F)c(F)c3)c3ccccc32)cc1 (stereo unspecified) returned HCMV antiviral -12.3.
`COC(=O)c1ccccc1NC(=O)c1nc(S(=O)(=O)Cc2cccc(C)c2)ncc1Cl` gave HCMV antiviral -60.1*.
O=C(NC(=S)Nc1ccccn1)c1ccco1 was read as HCV inhibitor -5.0%, Cycloheximide cs 46.6*, Shiga inhibitor 57.8*, Pf growth 48h 102.6%, HCMV antiviral -10.9 and Pf growth 96h 106.1%.
`Cc1ccc(OCC(=O)Nc2cccc(S(=O)(=O)N3CCCCCC3)c2)c([N+](=O)[O-])n1` gave HCV inhibitor inconclusive, Cycloheximide cs 1.0, Shiga inhibitor 8.8, Pf growth 48h inconclusive, HCMV antiviral -30.8 and Pf growth 96h -16.3%.
`O=C(CSc1n[nH]c(=O)n1C1CC1)c1ccc(F)cc1` gave HCV inhibitor 10.6%, Cycloheximide cs 13.5*, Shiga inhibitor 17.5, Pf growth 48h 31.3%, HCMV antiviral 27.8 and Pf growth 96h 42.9%.
`CCOc1cc(S(=O)(=O)NCCCN2CCOCC2)c(C)cc1C` gave HCV inhibitor -4.0%, Cycloheximide cs -4.0, Shiga inhibitor 17.2, Pf growth 48h -6.9%, HCMV antiviral -25.6 and Pf growth 96h 2.1%.
Screening CCSc1ncccc1-c1nc2ccccc2[nH]1 returned HCV inhibitor -12.6%, Cycloheximide cs 38.4*, Shiga inhibitor 99.3*, Pf growth 48h inconclusive, HCMV antiviral 23.1 and Pf growth 96h inconclusive.
CCN(CC)c1ccc(NC(=S)NC(=O)c2ccco2)cc1 was read as HCV inhibitor -25.9%, Cycloheximide cs 37.8*, Shiga inhibitor 60.6*, Pf growth 48h inconclusive, HCMV antiviral 15.7 and Pf growth 96h 37.1%.
For O=C(N/N=C/c1c(O)n(Cc2ccccc2)c(=O)[nH]c1=O)c1ccccc1O the results were HCV inhibitor 5.7%, Cycloheximide cs 16.1*, Shiga inhibitor 6.1, Pf growth 48h 12.1%, HCMV antiviral -33.4 and Pf growth 96h inconclusive.
For COc1ccc(-c2noc(Cn3cc(S(=O)(=O)N4CCCC4)ccc3=O)n2)cc1 the results were HCV inhibitor 4.2%, Pf growth 48h inconclusive, HCMV antiviral 0.0 and Pf growth 96h -24.7%.
COCCn1c(C)cc(C(=O)COC(=O)CCN2C(=O)c3ccccc3C2=O)c1C was read as HCV inhibitor 1.5%, Cycloheximide cs 7.2, Shiga inhibitor -46.8, Pf growth 48h 26.2%, HCMV antiviral -15.4 and Pf growth 96h 36.6%.
Cc1ccc(-c2csc(NC(=O)CSc3nc4ccccc4c(=O)n3CCCN(C)C)n2)cc1 was read as HCV inhibitor 1.41µM*, Cycloheximide cs 14.1, Shiga inhibitor 21.0, Pf growth 48h inconclusive, HCMV antiviral 23.7 and Pf growth 96h inconclusive.
For Cc1c(NC(=O)CSCc2c(F)cccc2Cl)c(=O)n(-c2ccccc2)n1C the results were HCV inhibitor 5.3%, Cycloheximide cs -1.8, Shiga inhibitor 3.1, Pf growth 48h 1.6%[5.75 µM] and Pf growth 96h 52.3%[1.15 µM].
O=C(Nc1cccnc1)c1noc2c1CCCC2 was read as HCV inhibitor -9.1%, Cycloheximide cs 46.8*, Shiga inhibitor 85.4*, Pf growth 48h 108.8%, HCMV antiviral 19.6 and Pf growth 96h 34.3%.
COCCN1C=C(C(=O)OC)C(c2ccccc2Cl)C(C(=O)OC)=C1 was read as HCV inhibitor -5.7%, Cycloheximide cs -4.1, Shiga inhibitor -3.2, Pf growth 48h inconclusive, HCMV antiviral 5.8 and Pf growth 96h -13.4%.
For CC(C)c1ccc(Nc2ncnc3c2nc2n3CCCC2)cc1 the results were HCMV antiviral -19.2.
`Cc1cc2oc(C(=O)N3CCN(CCc4ccccn4)CC3)c(C)c2cc1C` gave HCV inhibitor 10.0%, Cycloheximide cs -2.2, Shiga inhibitor -6.5, Pf growth 48h 7.0%, HCMV antiviral -4.6 and Pf growth 96h 2.8%.
For COc1ccc(C(=O)N2c3ccccc3C(=O)OC2c2ccc3c(c2)OCO3)cc1 (stereo unspecified) the results were HCV inhibitor 21.3%, Cycloheximide cs 19.7*, Shiga inhibitor 28.5, Pf growth 48h 54.5% and HCMV antiviral 154.4.
For Cc1nn(-c2ccc(N3CCCCC3)nn2)c(C)c1CCC(=O)NCc1ccc(Cl)cc1 the results were HCMV antiviral -33.6.
Screening CN1CCN(CCc2nc3cc(NC(=O)COc4ccc(Cl)cc4)ccc3n2C)CC1 returned HCV inhibitor inconclusive, Cycloheximide cs -5.7, Shiga inhibitor -0.4, Pf growth 48h inconclusive, HCMV antiviral inconclusive and Pf growth 96h 9.28µM*.
Cc1cc(C)c2c(n1)nn1c(C)c(CCC(=O)Nc3ccc(C)c(Cl)c3)c(C)nc21 was read as HCMV antiviral 56.2.
